Data reported in PubChem BioAssay (NCATS).
Results filed as inconclusive are left out. Where a call stands in place of a potency, no number is given. Active and inactive are the calls of the source. Calls follow the shape of the dose curve; as a rule, active = well fitted curve in the direction sought with a large enough effect; inconclusive = small, poorly fitted or top-dose-only effect, or another doubt; inactive = no such curve, though single readings can be large; an effect the other way counts as inactive or inconclusive.

How the values were obtained:
[1] = qHTS of pediatric cancer cell lines to identify multiple opportunities for drug repurposing: Primary screen for MG 63 (6-TG R) cells (AID 1347105); also: nearly all actives have a fitted effect of over 50% in size; also: potency is read from the fitted curve at half-maximal effect
Procedure, shortened: (§1)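 Following a 5-hour attachment period, cells at 500-1,000/well received compounds and were cultured for 48 hours. CellTiter-Glo was added and luminescence read to estimate viable, metabolically active cells.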

[2] = qHTS of pediatric cancer cell lines to identify multiple opportunities for drug repurposing: Primary screen for Rh30 cells (AID 1347107); also: nearly all actives have a fitted effect of over 75% in size; also: potency is read from the fitted curve at half-maximal effect; as to activity change, negative = cytotoxic: series mostly up to about 46 µM
Procedure, shortened: (§2)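 Cells (500-1,000/well) rested 5 h, then received compounds for 48 h; metabolically active cells were measured by CellTiter-Glo luminescence. Final concentrations spanned up to 46 µM (MIPE, 11-point) or 0.59 nM-46 µM (NPC, 8-point) in primary screens, 11-point in follow-ups.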

[3] = qHTS of pediatric cancer cell lines to identify multiple opportunities for drug repurposing: Primary screen for Rh41 cells (AID 1347108); also: nearly all actives have a fitted effect of over 70% in size; also: potency is read from the fitted curve at half-maximal effect;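 as to activity change, negative = cytotoxic: series mostly up to about 46 µM; luminescence drop marks cytotoxic hits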
Procedure, shortened: as §1

[4] = qHTS of pediatric cancer cell lines to identify multiple opportunities for drug repurposing: Confirmatory screen for NB1643 cells (AID 1347109); also: nearly all actives have a fitted effect of over 45% in size; also: potency is read from the fitted curve at half-maximal effect
Procedure, shortened: as §2

[5] = qHTS of pediatric cancer cell lines to identify multiple opportunities for drug repurposing: Confirmatory screen for A673 cells (AID 1347110);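 also: cells exposed to compound for 48 h before the viability read; nearly all actives have a fitted effect of over 65% in size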; also: potency is read from the fitted curve at half-maximal effect
Procedure, shortened: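 qHTS titration format: primary MIPE 0.78 nM-46 µM (11 pts), NPC 0.59 nM-46 µM; confirmation 11 pts. 48 h, CTG luminescence.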

[6] = qHTS of pediatric cancer cell lines to identify multiple opportunities for drug repurposing: Confirmatory screen for BT-12 cells (AID 1347112); also: nearly all actives have a fitted effect of over 55% in size; also: potency is read from the fitted curve at half-maximal effect
Procedure, shortened: as §2

[7] = qHTS of pediatric cancer cell lines to identify multiple opportunities for drug repurposing: Confirmatory screen for LAN-5 cells (AID 1347113); also: nearly all actives have a fitted effect of over 65% in size; also: potency is read from the fitted curve at half-maximal effect
Procedure, shortened: as §2

[8] = qHTS of pediatric cancer cell lines to identify multiple opportunities for drug repurposing: Confirmatory screen for DAOY cells (AID 1347114); also: nearly all actives have a fitted effect of over 65% in size; also: potency is read from the fitted curve at half-maximal effect
Procedure, shortened: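 Viability measured as metabolically active cells via CellTiter-Glo luminescence following 48 hours of compound exposure, 11-point dilutions in confirmatory testing. 500-1,000 cells/well plated 5 hours before dosing; controls were DMSO and 2.3 µM bortezomib.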

[9] = qHTS of pediatric cancer cell lines to identify multiple opportunities for drug repurposing: Confirmatory screen for NB-EBc1 cells (AID 1347115);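 also: cells exposed to compound for 48 h before the viability read; nearly all actives have a fitted effect of over 45% in size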; also: potency is read from the fitted curve at half-maximal effect
Procedure, shortened: as §2

[10] = qHTS of pediatric cancer cell lines to identify multiple opportunities for drug repurposing: Primary screen for control Hh wild type fibroblast cells (AID 1347106);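 also: series mostly up to about 46 µM; a drop in luminescence marks cytotoxicity and a rise apparent proliferation; nearly all actives have a fitted effect of over 55% in size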
Procedure, shortened: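 Viability after 48 h compound treatment at 37C, 500-1,000 cells/well, read as ATP luminescence with CellTiter-Glo. Primary screens used 11-point (MIPE, 0.78 nM-46 µM) or 8-point (NPC, 0.59 nM-46 µM) final concentrations; follow-up screens used 11-point dilutions.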

SMILES: CCCCC(CC)CN=C(N)NC(N)=NCCCCCCN=C(N)NC(N)=NCC(CC)CCCC (configuration not stated)
- Potency [1]: 6.68 µM (active)
- Potency [2]: 18.8 µM (active)
- Potency [3]: 21.1 µM (active)
- Potency [4]: 5.22 µM (active)
- Potency [5]: 3.29 µM (active)
- Potency [6]: 5.22 µM (active)
- Potency [7]: 7.37 µM (active)
- Potency [8]: 4.14 µM (active)
- Potency [9]: 9.27 µM (active)

SMILES: CCCCS(=O)(=O)N[C@@H](Cc1ccc(OCCCCC2CCNCC2)cc1)C(=O)O
- Potency [1]: inactive
- Potency [2]: inactive
- Potency [3]: inactive

SMILES: CCCN1CCCC[C@H]1C(=O)Nc1c(C)cccc1C
- Potency [1]: inactive
- Potency [2]: inactive
- Potency [3]: inactive

SMILES: CC(Cc1cccc(C(F)(F)F)c1)NCCOC(=O)c1ccccc1 (configuration not stated)
- Potency [1]: inactive
- Potency [2]: inactive
- Potency [3]: inactive

SMILES: COC(=O)[C@@H]1CC2=CC(=O)CC[C@]2(C)[C@@]23O[C@@H]2C[C@@]2(C)[C@@H](CC[C@@]24CCC(=O)O4)[C@H]13
- Potency [1]: inactive
- Potency [2]: inactive
- Potency [3]: inactive

SMILES: Cc1c(C(C)C)c(=O)n(-c2ccccc2)n1C
- Potency [1]: inactive
- Potency [2]: inactive
- Potency [3]: inactive

SMILES: Oc1ccc(O)cc1
- Potency [1]: inactive
- Potency [2]: inactive
- Potency [4]: 18.5 µM (active)
- Potency [9]: 14.7 µM (active)

SMILES: CCCCN1CCCC1C(=O)Nc1c(C)cc(C)cc1C (configuration not stated)
- Potency [1]: inactive
- Potency [2]: inactive
- Potency [3]: inactive

SMILES: CC(C)(C(=O)c1cccnc1)c1cccnc1
- Potency [1]: inactive
- Potency [2]: inactive
- Potency [3]: inactive
- Potency [4]: inactive
- Potency [5]: 0.369 µM (active)
- Potency [6]: inactive
- Potency [8]: inactive
- Potency [9]: inactive

SMILES: N[C@H](Cc1c[nH]c2ccccc12)C(=O)O
- Potency [1]: inactive
- Potency [2]: inactive
- Potency [3]: inactive

SMILES: Cc1cccc(C)c1NC(=O)CN1CCN(CCCC(c2ccc(F)cc2)c2ccc(F)cc2)CC1
- Potency [1]: inactive
- Potency [2]: inactive
- Potency [3]: inactive

SMILES: CC(=O)OCC(=O)[C@@]1(OC(C)=O)[C@@H](C)C[C@H]2[C@@H]3C[C@H](F)C4=CC(=O)C=C[C@]4(C)[C@@]3(F)[C@@H](O)C[C@@]21C
- Potency [1]: inactive
- Potency [2]: inactive
- Potency [3]: inactive
- Potency [4]: inactive
- Potency [5]: inactive
- Potency [6]: inactive
- Potency [7]: inactive
- Potency [9]: inactive

SMILES: CC(C)(C)CC(C)(C)c1ccc(OCCOCC[N+](C)(C)Cc2ccccc2)cc1
- Potency [1]: 26.6 µM (active)
- Potency [3]: 16.8 µM (active)

SMILES: CCOC(=O)c1cccc(N)c1
- Potency [1]: inactive
- Potency [2]: inactive
- Potency [3]: inactive

SMILES: O=C1OCCN1/N=C/c1ccc([N+](=O)[O-])o1
- Potency [1]: inactive
- Potency [2]: inactive
- Potency [3]: inactive

SMILES: CO/N=C1\CN(c2nc3c(cc2F)c(=O)c(C(=O)O)cn3C2CC2)CC1CN (configuration not stated)
- Potency [1]: inactive
- Potency [2]: inactive
- Potency [3]: inactive

SMILES: C#C[C@]1(OC(C)=O)CC[C@H]2[C@@H]3CCC4=C[C@@H](OC(C)=O)CC[C@@H]4[C@H]3CC[C@@]21C
- Potency [1]: inactive
- Potency [2]: inactive
- Potency [3]: inactive

SMILES: COc1ccc(C2C(=O)c3ccccc3C2=O)cc1
- Potency [1]: inactive
- Potency [2]: inactive
- Potency [3]: inactive

SMILES: CCCCOc1cc(C(=O)NCCN(CC)CC)c2ccccc2n1
- Potency [1]: inactive
- Potency [2]: inactive
- Potency [3]: inactive

SMILES: CC1(C)O[C@@H]2C[C@H]3[C@@H]4CCC5=CC(=O)CC[C@]5(C)[C@@]4(F)[C@@H](O)C[C@]3(C)[C@]2(C(=O)CCl)O1
- Potency [1]: inactive
- Potency [2]: inactive
- Potency [3]: inactive
- Potency [4]: inactive
- Potency [5]: inactive
- Potency [6]: inactive
- Potency [8]: inactive
- Potency [9]: inactive

SMILES: CC(=O)OCC(=O)[C@@]12N=C(C)O[C@@H]1C[C@H]1[C@@H]3CCC4=CC(=O)C=C[C@]4(C)[C@H]3[C@@H](O)C[C@@]12C
- Potency [1]: inactive
- Potency [2]: inactive
- Potency [3]: inactive
- Potency [4]: 2.33 µM (active)
- Potency [5]: 0.293 µM (active)
- Potency [7]: 1.47 µM (active)
- Potency [8]: inactive

SMILES: Cc1ccc(O)c2ncccc12
- Potency [1]: 10.6 µM (active)
- Potency [3]: 4.73 µM (active)

SMILES: O=C(CCN1CCC(c2ccccc2)C1)c1ccc2c(c1)OCCO2 (configuration not stated)
- Potency [10]: inactive

SMILES: CN(C)/N=N/c1nc[nH]c1C(N)=O
- Potency [1]: inactive
- Potency [2]: inactive
- Potency [5]: inactive
- Potency [6]: inactive
- Potency [8]: inactive
- Potency [9]: 18.5 µM (active)

SMILES: CC1=C(C(=O)OC(C)C)C(c2cccc([N+](=O)[O-])c2)C(C(=O)OC2CN(C(c3ccccc3)c3ccccc3)C2)=C(N)N1 (configuration not stated)
- Potency [10]: inactive

SMILES: CCCCCCCCCCCCCCCC[N+](C)(C)CC
- Potency [1]: 26.6 µM (active)
- Potency [3]: 13.3 µM (active)

SMILES: NC[C@H]1O[C@H](O[C@H]2[C@H](O[C@@H]3O[C@H](CO)[C@@H](O)[C@H]3O)C(O)[C@H](N)C[C@@H]2N)[C@H](N)[C@@H](O)[C@@H]1O (some centres not stated)
- activity change, negative = cytotoxic [1]: -2.08% [at 9.22 µM] (inactive)
- activity change, negative = cytotoxic [2]: 23.6% [at 9.22 µM] (inactive)
- activity change, negative = cytotoxic [3]: 34.8% [at 9.22 µM] (inactive)

SMILES: CCOc1ccc(NC(=O)CC(C)O)cc1 (configuration not stated)
- Potency [1]: inactive
- Potency [2]: inactive
- Potency [3]: inactive

SMILES: Cc1c(C(N)=O)cc([N+](=O)[O-])cc1[N+](=O)[O-]
- Potency [1]: inactive
- Potency [2]: inactive
- Potency [3]: inactive

SMILES: NC(=O)C(=O)N/N=C/c1ccc([N+](=O)[O-])o1
- Potency [10]: inactive

SMILES: COC1=CC(=O)C[C@@H](C)[C@]12Oc1c(Cl)c(OC)cc(OC)c1C2=O
- Potency [10]: inactive
- Potency [2]: inactive

SMILES: CC(=O)N/N=C/c1ccc([N+](=O)[O-])o1
- Potency [10]: inactive
- Potency [2]: inactive

SMILES: CC/C(=C(/CC)c1ccc(O)cc1)c1ccc(O)cc1
- Potency [10]: inactive
- Potency [2]: inactive
- Potency [3]: inactive

SMILES: O=C1OC(c2ccc(O)cc2)(c2ccc(O)cc2)c2ccccc21
- Potency [10]: inactive
- Potency [2]: inactive
- Potency [3]: inactive

SMILES: Cc1ccccc1C(=O)Nc1ccc(C(=O)N2CCCC(N(C)C)c3ccccc32)cc1 (configuration not stated)
- Potency [2]: inactive
- Potency [3]: 16.8 µM (active)
